Bioassay records (PubChem)
This is a sample that favours compounds with a hit; in the whole collection about 6.8% have one here.
Autofluor 339 = intrinsic fluorescence of library compounds, ex339/em460 – biochemical, MLSMR library, data from DPM-DC assay, artefact control, profiling panel; compound autofluorescence, ex339/em460 nm, NADH buffer; stronger effect = higher value; 1 = no-compound wells, NADH background; fluorescence fold increase at 10 µM; 5.5% of 65,000 active; AID 709;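 active = at 10 µM, mean starting fluorescence two-fold or more over control wells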;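 note: signal is the first read of a kinetic run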
Abs 340nm = compound absorbs light at 340 nm. fold change at 10 µM. 65,000 tested, under 10 active. AID 708. compound absorbance at 340 nm, fold over control;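 active = at 10 µM dose, initial 340 nm absorbance at least 2 fold that of control wells; inactive = change under 2 fold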;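 note: initial absorbance extrapolated from kinetic A340 decline of NADH oxidation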
Spn PMK inh = S. pneumoniae PMK inhibition; purified PMK, PK/LDH-coupled NADH absorbance 340 nm; 0.49% of 65,000 active; AID 539; inhibition, % at 10 µM;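 active = top-ranked compounds by inhibition in the single 10 µM screen, taking a fixed number of the strongest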;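 note: 0% = full reaction with DMSO carrier and 100% = background rate without enzyme reaction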
NADH enzymes = inhibitors of enzymes used to reach an NAD/NADH endpoint | coupled PK/LDH NADH assays, four targets | IC50, µM (titrated, usually from 10 µM), for the others: at the top dose inhibition | 0.02% of 65,000 active;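 active = single-dose screening hits from any of four coupled enzyme assays that gave an IC50 when retested across doses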;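 note: the DPM-DC format reads NADH fluorescence rather than 340 nm absorbance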
Spn DPM-DC inh = S. pneumoniae DPM-DC inhibition | calls only at 10 µM | 0.49% of 65,000 active | purified DPM-DC, PK/LDH coupled NADH fluorescence;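 active = the 320 compounds with the highest percent inhibition in the single-dose primary screen, excluding strongly autofluorescent ones, cut at about 32% in these data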;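 note: kinetic rate of NADH fluorescence loss reporting ADP formed by the decarboxylase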
MK inhibit = S. pneumoniae mevalonate kinase inhibition. purified MK, PK/LDH-coupled NADH absorbance 340 nm. inhibition, % at 10 µM. 0.48% of 65,000 active. AID 555;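 active = ranked among the strongest by inhibition in the single 10 µM screen, a fixed top-ranked set picked for dose follow-up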
* hit, by the source's call; i = inactive; / = no result shown; + = active, no number.

SMILES | Autofluor 339 | Abs 340nm | Spn PMK inh | NADH enzymes | Spn DPM-DC inh | MK inhibit
O=C(NC(c1ccccc1)c1ccccc1)C1CCCN(S(=O)(=O)c2cnc[nH]2)C1 (centres undefined) | 1 | 1 | 0 | 2% | i | 3
Nc1c(S(=O)(=O)c2cccs2)c2nc3ccccc3nc2n1Cc1ccc2c(c1)OCO2 | 2.7* | 1.1 | 6 | 14% | + | 2
COC(=O)c1cc(-c2ccccc2)sc1NC(=O)c1cc(C)on1 | 2.5* | 1 | 4 | 4% | / | 12
Cc1cccc2cc3c(N)c(C(=O)N4CCOCC4)sc3nc12 | 1.1 | 1.1 | 9 | 8% | i | 15
COc1ccc2[nH]c(=O)c(CN(CCc3ccccc3)Cc3nnnn3CC3CCCO3)cc2c1 (centres undefined) | 2.5* | 1.1 | 12 | 10% | i | 2
CC(C)c1nc2oc3c(NCc4cccnc4)ncnc3c2c2c1CCC2 | 2.1* | 1.1 | 12 | 8% | i | 5
CCn1nnc(NC(=O)c2cccnc2)n1 | 1.1 | 0.98 | 9 | 6% | i | 9
COc1ccc(CN2C(=O)c3ccccc3C2C(=O)NCC2CCCO2)c(OC)c1 (centres undefined) | 1.1 | 0.99 | 20 | 7% | i | 0
CCOCCCNC(=O)C1CCN(S(=O)(=O)N2CC(C)CC(C)C2)CC1 (centres undefined) | 1 | 0.99 | 28* | 9% | i | 0
Brc1c(OCCOCCn2cncn2)ccc2ccccc12 | 1.1 | 1 | 4 | 3% | i | 5
CCC1CC2(C)NC(=O)c3c(sc4c3CC(C)(C)OC4)N2C1=O (centres undefined) | 2.3* | 1 | 3 | 4% | / | 5
Cc1ccc2c(N)c(C)ccc2c1 | 3.7* | 1 | 11 | 10% | / | 9
CCOc1ccc(S(=O)(=O)NCC2CCCO2)c2cccnc12 (centres undefined) | 2.2* | 1 | 0 | 4% | i | 6
COc1ccc(-c2cc(=O)oc3c(C)c(O)c(CN(C)C)cc23)cc1 | 2.4* | 1.1 | 5 | 12% | i | 8
CCc1ccc2[nH]c(=O)c(CN(CCN(CC)CC)C(=O)NC3CCCCC3)cc2c1 | 1.6 | 1.1 | 21 | 12% | i | 0
O=C(CNS(=O)(=O)c1cccc2nsnc12)NCc1ccc(Cl)cc1 | 1.1 | 1.1 | 0 | 3% | i | 9
CCn1c(=N)c(C(=O)NC)cc2c(=O)n3cccc(C)c3nc21 | 3.9* | 1 | 14 | 9% | / | 4
Cc1ccc2cc3cc(C(=O)N4CCN(C(=O)c5ccco5)CC4)sc3nc2c1 | 1.7 | 1.1 | 20 | 9% | i | 0
O=C(COC(=O)c1ccccc1Nc1ccccc1)NCc1ccco1 | 1.3 | 0.99 | 12 | 4% | i | 0
O=P(O)(c1ccc(Cl)cc1)c1ccc(Cl)cc1 | 0.98 | 1 | 6 | 5% | i | 8
CCOC(=O)c1c(NC(=O)c2cccs2)sc2c1CCN(C(=O)OCC)C2 | 2* | 1 | 10 | 2% | / | 0
COc1ccc(N2CCN(C(c3ccccc3)c3sc4nc(C)nn4c3O)CC2)cc1 (centres undefined) | 1 | 0.99 | 6 | 2% | i | 6
COc1ccc(OC)c(NC(=O)CN2C(=O)c3ccccc3S2(=O)=O)c1 | 1.1 | 0.99 | 0 | 0% | i | 1
CCC(NC(=O)OC(C)(C)C)C(=O)Oc1ccc2c3c(c(=O)oc2c1)CCC3 (centres undefined) | 3.6* | 1 | 9 | 9% | / | 9
OCCCc1nc2n(n1)C(c1cccs1)C=C(c1ccccc1)N2 (centres undefined) | 2.1* | 1.1 | 9 | 9% | / | 9
SMILES | Autofluor 339 | Abs 340nm | Spn PMK inh | NADH enzymes | Spn DPM-DC inh | MK inhibit
COc1ccc(NC(=O)c2oc3cc(C)c(C)cc3c2C)c(OC)c1 | 3.8* | 1.1 | 4 | 4% | / | 4
Cc1csc2ncc(C(=O)Nc3cccc(C(F)(F)F)c3)c(=O)n12 | 1.4 | 1.1 | 5 | 10% | i | 3
COC(=O)c1c(C(=O)OC)n(CCCN)c2ccc(C)cc12 | 2.4* | 0.99 | 0 | 4% | / | 5
COc1cc(NC(=O)c2cc3ccccc3o2)c(OC)cc1Br | 1.8 | 1.1 | 5 | 10% | i | 0
Cc1cc(NCCCN2CCOCC2)n2nc(C)c(-c3ccc(F)cc3)c2n1 | 1.6 | 1.1 | 25* | 8% | i | 0
Cc1ccc2nc3c(cc(C(=O)NCc4ccccc4)c(=N)n3CCCn3ccnc3)c(=O)n2c1 | 3.8* | 1.1 | 6 | 3% | / | 0
O=C(COc1ccc(S(=O)(=O)NC2CCCCC2)cc1)NCc1ccccn1 | 1 | 1 | 6 | 5% | i | 10
COc1ccc(N2CCN(c3ccc(N)cc3C#N)CC2)cc1 | 1.5 | 1 | 15 | 6% | i | 3
CCc1cc(-c2n[nH]c(C)c2-c2nc3ccccc3n2C)c(O)c(CN2CCN(C)CC2)c1O | 1.1 | 1 | 10 | 5% | i | 5
COc1ccc(C(O)Cn2c(=N)n(CCCN(C)C)c3ccccc32)cc1 (centres undefined) | 0.99 | 1 | 8 | 8% | + | 0
CCOC(=O)c1ccccc1NC(=O)c1cc2sccc2n1C | 2.6* | 1 | 9 | 4% | i | 5
COc1ccc(C(c2nnnn2Cc2ccc(F)cc2)N2CCN(c3ccccc3)CC2)cc1 (centres undefined) | 1.1 | 0.97 | 15 | 8% | i | 8
CC1(c2ccc(Cl)cc2)NC(=O)N(CC(=O)NC(=O)NCc2ccco2)C1=O (centres undefined) | 1 | 1 | 24 | 11% | i | 4
O=C(NC1CCCC1)c1cnn2c(C(F)(F)F)cc(-c3ccc4c(c3)OCO4)nc12 | 2.1* | 1.1 | 15 | 9% | i | 0
CCN(Cc1cc2ccccc2[nH]c1=O)C(=O)C1CCCCC1 | 1.2 | 1 | 3 | 4% | i | 8
CSc1nnc2c3c4c(sc3nc(-n3nc(C)cc3C)n12)COC(C)(C)C4 | 3* | 1.1 | 0 | 2% | i | 3
O=C(OCc1nnc(-c2ccccc2)o1)C1CCN(S(=O)(=O)c2cccs2)CC1 | 1.1 | 1 | 15 | 5% | i | 0
CCN1CCc2c(C#N)c(N3CCCCC3)nc(N3CCOCC3)c2C1 | 2.3* | 1.1 | 1 | 6% | / | 11
COc1ccc(S(=O)(=O)Cc2ccc(C(=O)NCc3ccc(F)cc3)o2)cc1 | 1 | 1 | 5 | 4% | i | 7
CC(C)c1cc(=O)oc2c3c4c(cc12)CCCN4CCC3 | 2.1* | 1.1 | 4 | 5% | / | 6
CCOC(=O)N1CCC(NC(=O)c2ccc3c(c2)N(C)CCS3)CC1 | 3.4* | 1 | 9 | 3% | / | 0
CN(C)CCNc1oc(COc2ccc(-c3ccccc3)cc2)nc1C#N | 1.1 | 1 | 7 | 6% | i | 10
O=C(NCCN1CCOCC1)c1ccc2c(c1)N(Cc1ccccc1)CCS2 | 2* | 1 | 8 | 9% | / | 9
Cc1ccc(S(=O)(=O)N(Cc2cc3cc4c(cc3[nH]c2=O)OCCO4)CC2CCCO2)cc1 (centres undefined) | 3.5* | 1.1 | 2 | 4% | / | 6
